Assay results from PubChem BioAssay (Tox21).
Several values for one entry are separate records, joined by “and”; a condition that tells them apart may be missing. Equal entries are not always repeated. Results filed as inconclusive are left out. Entries that show only a call come without a potency. Activity calls are given as the source filed them. Unless noted, the call rests on the fitted dose curve; in most records, active means well fitted curve in the direction sought with a large enough effect in the repeat runs; inconclusive means weak or mixed curves; inactive means flat fitted curve, though single readings scatter.

Assays:
[1] = qHTS assay to test for compound auto fluorescence at 535 nm (green) in HEK293 cells (AID 720680); conditions: green autofluorescence 485/535 nm; series mostly up to 91.3 µM
[2] = qHTS assay to test for compound auto fluorescence at 460 nm (blue) in HEK293 cell free culture (AID 720681); conditions: cell-free medium, autofluorescence 405/460 nm (blue); series mostly up to 91.3 µM
In short: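 Compounds were added to cell-free DMEM with 10% FBS and fluorescence read directly. The blue channel used 405 nm excitation and 460 nm emission, with triamterene as the reference fluorophore.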

[3] = qHTS assay to test for compound auto fluorescence at 535 nm (green) in HEK293 cell free culture (AID 720682); conditions: cell-free medium, green autofluorescence 485/535 nm, hits give high values; series mostly up to 91.3 µM
In short: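 Using fluorescein as calibrant, autofluorescence was quantified at 485/535 nm in cell-free DMEM containing 10% FBS after pintool addition of compound or vehicle.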

[4] = qHTS assay to test for compound auto fluorescence at 590 nm (red) in HEK293 cell free culture (AID 720683); conditions: cell-free medium autofluorescence, Ex540/Em590 red; series mostly up to 91.3 µM
In short: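 Cell-free wells of DMEM with 10% FBS received compound, and intrinsic fluorescence was read at excitation/emission 540/590 nm. Values expressed as equivalence to Rose Bengal sodium.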

[5] = qHTS assay to test for compound auto fluorescence at 590 nm (red) in HepG2 cell free culture (AID 720684); conditions: cell-free medium autofluorescence, red 540/590 nm; series mostly up to 91.3 µM
In short: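 Rose Bengal sodium served as the reference for red signal. Test compounds were dispensed into serum-containing MEM (10% FBS) without cells, and plates were read at 540/590 nm.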

[6] = qHTS assay to test for compound auto fluorescence at 460 nm (blue) in HepG2 cell free culture (AID 720685); conditions: Cell-free culture medium, blue autofluorescence 405/460 nm; series mostly up to 91.3 µM
In short: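 Cell-free plates of MEM plus 10% FBS received 23 nL compound or DMSO vehicle; blue-channel (405/460 nm) intensity scored against triamterene as reference fluorophore.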

[7] = qHTS assay to test for compound auto fluorescence at 535 nm (green) in HepG2 cell free culture (AID 720686); conditions: Cell-free medium, green autofluorescence 485/535 nm; series mostly up to 91.3 µM
[8] = qHTS assay to test for compound auto fluorescence at 460 nm (blue) in HepG2 cells (AID 720687); conditions: autofluorescence 405/460 nm, 1 h; series mostly up to 91.3 µM
In short: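 HepG2 cells in MEM with 10% FBS, attached overnight at 37 C, were exposed to compound or DMSO for 1 hr at 37 C, 5% CO2. Blue fluorescence was read at 405/460 nm, with triamterene as reference fluorophore.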

[9] = target: Glucocorticoid receptor (Homo sapiens) (UniProt P04150); assay: qHTS assay to identify small molecule agonists of the glucocorticoid receptor (GR) signaling pathway (AID 720691; active means well fitted activation curve with a large enough effect in the signal ratio in the repeat runs, not every such curve was filed as active; the % refers to the signal ratio); conditions: GR-bla HeLa, beta-lactamase reporter ratio, 18 h; series mostly up to 62.4 µM
Glucocorticoid receptor (Homo sapiens), sequence (P04150 whole entry, looked up): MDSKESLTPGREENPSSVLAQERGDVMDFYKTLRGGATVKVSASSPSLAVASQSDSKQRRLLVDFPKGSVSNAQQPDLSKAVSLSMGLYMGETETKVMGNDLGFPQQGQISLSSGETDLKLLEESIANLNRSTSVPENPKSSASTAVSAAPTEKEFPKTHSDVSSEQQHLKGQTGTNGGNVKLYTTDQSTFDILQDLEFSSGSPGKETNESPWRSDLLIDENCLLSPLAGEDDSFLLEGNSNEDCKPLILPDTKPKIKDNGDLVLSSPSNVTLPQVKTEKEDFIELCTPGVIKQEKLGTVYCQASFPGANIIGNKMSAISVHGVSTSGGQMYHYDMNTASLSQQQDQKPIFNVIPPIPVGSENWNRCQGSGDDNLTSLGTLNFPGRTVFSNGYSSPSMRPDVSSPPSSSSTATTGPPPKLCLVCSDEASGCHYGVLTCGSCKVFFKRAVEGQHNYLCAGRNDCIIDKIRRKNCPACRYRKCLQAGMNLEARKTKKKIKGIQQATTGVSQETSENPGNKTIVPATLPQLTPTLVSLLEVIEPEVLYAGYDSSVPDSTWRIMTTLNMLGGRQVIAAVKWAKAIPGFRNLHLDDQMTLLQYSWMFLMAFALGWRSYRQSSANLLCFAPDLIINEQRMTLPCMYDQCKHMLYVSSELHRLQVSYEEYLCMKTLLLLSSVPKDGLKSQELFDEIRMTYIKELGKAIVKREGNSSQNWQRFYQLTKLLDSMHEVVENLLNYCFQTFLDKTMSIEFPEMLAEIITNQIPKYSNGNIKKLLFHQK
In short: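 HeLa GR-bla reporter line; cells pre-incubated 4 h, compound in DMSO 18 h at 37 C; LiveBLAzer B/G FRET substrate 2 h RT; fluorescence intensity read-out.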

[10] = target: Glucocorticoid receptor (Homo sapiens) (UniProt P04150); assay: qHTS assay to identify small molecule antagonists of the glucocorticoid receptor (GR) signaling pathway (AID 720692; active means well fitted inhibition curve with a large enough effect in the signal ratio in the repeat runs, not every such curve was filed as active; the % refers to the signal ratio; further: potency means the concentration at half of the fitted maximal effect); conditions: GR-bla HeLa, beta-lactamase FRET ratio, dexamethasone-stimulated, 18 h; series mostly up to 58.5 µM
In short: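 Read-out: beta-lactamase FRET substrate fluorescence, 2 h at room temperature, in HeLa cells stably carrying a GRE-driven bla reporter. Compounds were co-incubated with 5 nM dexamethasone agonist (final) for 18 h at 37 C.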

SMILES	outcome [1]	outcome [2]	outcome [3]	outcome [4]	outcome [5]	outcome [6]	outcome [7]	outcome [8]	outcome [9]	Potency [10]
CNC	inactive	inactive	inactive	inactive	inactive	inactive	inactive	inactive	inactive	inactive
Oc1cccc2cccnc12	–	inactive	inactive	inactive	inactive	inactive	inactive	inactive	–	–
N#CS	inactive	inactive	inactive	inactive	inactive	inactive	inactive	inactive	inactive	inactive
O=S(=O)(O)O	–	inactive	inactive	inactive	inactive	inactive	inactive	inactive	–	–
CCCC[N+]1(C)CCCC1	–	inactive	inactive	inactive	inactive	inactive	inactive	inactive	–	–
COc1ccccc1N	inactive	inactive	inactive	inactive	inactive	inactive	inactive	inactive	–	–
CCCCCCCCCCCC(=O)O	–	inactive	inactive	inactive	inactive	inactive	inactive	inactive	–	–
Nc1ccc(-c2ccc(N)c(Cl)c2)cc1Cl	inactive	inactive	inactive	inactive	inactive	inactive	inactive	inactive	–	19.6 µM (active) and 11.5 µM (active) and 19.5 µM (active)
C=CCOC(Cn1ccnc1)c1ccc(Cl)cc1Cl (stereo not drawn)	inactive	inactive	inactive	inactive	inactive	inactive	inactive	inactive	inactive	inactive
O=[N+]([O-])O	inactive	inactive	inactive	inactive	inactive	inactive	inactive	inactive	inactive	inactive
CC[n+]1ccccc1	–	inactive	inactive	inactive	inactive	inactive	inactive	inactive	–	–
OCCOc1ccccc1	inactive	inactive	inactive	inactive	inactive	inactive	inactive	inactive	inactive	inactive
CCNc1nc(Cl)nc(NCC)n1	inactive	inactive	inactive	inactive	inactive	inactive	inactive	inactive	inactive	inactive
CCn1cc[n+](C)c1C	inactive	inactive	inactive	inactive	inactive	inactive	inactive	inactive	–	–
CCOP(=S)(OCC)Oc1ccc2c(C)c(Cl)c(=O)oc2c1	inactive	inactive	inactive	inactive	inactive	inactive	inactive	inactive	inactive	–
CCCCCCCCCCCCn1cc[n+](C)c1	inactive	inactive	inactive	inactive	inactive	inactive	inactive	inactive	inactive	inactive

SMILES	outcome [1]	outcome [2]	outcome [3]	outcome [4]	outcome [5]	outcome [6]	outcome [7]	outcome [8]	outcome [9]	Potency [10]
CCCC[n+]1cccc(C)c1	inactive	inactive	inactive	inactive	inactive	inactive	inactive	inactive	inactive	inactive
CCCCCCCCn1cc[n+](C)c1	inactive	inactive	inactive	inactive	inactive	inactive	inactive	inactive	–	–
C[C@]12CCC(=O)C=C1CC[C@@H]1[C@@H]2CC[C@]2(C)C(=O)CC[C@@H]12	inactive	inactive	inactive	inactive	inactive	inactive	inactive	inactive	–	–
CC[N+]1(C)CCCC1	inactive	inactive	inactive	inactive	inactive	inactive	inactive	inactive	inactive	inactive
CCCCn1cc[n+](C)c1	inactive	inactive	inactive	inactive	inactive	inactive	inactive	inactive	–	–
CCCCCCCCCCCCOS(=O)(=O)O	inactive	inactive	inactive	inactive	inactive	inactive	inactive	inactive	inactive	inactive
CCCC[N+]1(C)CCCCC1	inactive	inactive	inactive	inactive	inactive	inactive	inactive	inactive	–	–
Nc1ccc(-c2ccc(N)cc2)cc1	inactive	inactive	inactive	inactive	inactive	inactive	inactive	inactive	inactive	inactive
CCCCCC[n+]1ccccc1	–	inactive	inactive	inactive	inactive	inactive	inactive	inactive	–	–
CCC[N+]1(C)CCCCC1	–	inactive	inactive	inactive	inactive	inactive	inactive	inactive	–	–
O=[N+]([O-])c1ccccc1O	inactive	inactive	inactive	inactive	inactive	inactive	inactive	inactive	inactive	inactive
CCCCCCCCCCCCCCCCn1cc[n+](C)c1	inactive	inactive	inactive	inactive	inactive	inactive	inactive	inactive	inactive	inactive
Oc1ccccc1-c1ccccc1	inactive	inactive	inactive	inactive	inactive	inactive	inactive	inactive	–	–
C[N+](C)(C)Cc1ccccc1	inactive	inactive	inactive	inactive	inactive	inactive	inactive	inactive	inactive	inactive
CCCCCCn1cc[n+](C)c1	inactive	inactive	inactive	inactive	inactive	inactive	inactive	inactive	–	–
COP(=O)(OC)OC=C(Cl)Cl	–	inactive	inactive	inactive	inactive	inactive	inactive	inactive	–	–
